Several values for one entry are separate records, joined by “and”; a condition that tells them apart may be missing. Equal values may be shown once. Activity calls are given as the source filed them. Cut-off read from the data, not from the text of the source, unless noted: active = inhibition above about 80%; inactive = the rest.
Columns and labels:
[1] = target: 6-phosphogluconate dehydrogenase, decarboxylating (Homo sapiens) (UniProt P52209); test: inhibition of human phosphogluconate dehydrogenase – biochemical, recombinant enzyme, NADPH absorbance, primary screen (AID 1159550;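 active = at least 20% inhibition of 6-phosphogluconate dehydrogenase activity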); details: recombinant 6PGD, NADPH absorbance 341 nm; at 10 µM; stronger effect = higher value
[2] = viability loss with induced miR-34 in A549 – imaging, A549 dox-inducible miR-34, nuclei and caspase counts, primary screen (AID 1347080;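 active = compounds whose cell count with miR-34 switched on is under 0.7 times the count with it off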); details: A549 miR-34 inducible, Hoechst nuclei count, 48 h
[3] = MELAS cybrid and Rieske KO viability enhancers – cell-based, MELAS cybrids, Rieske KO mouse fibroblasts, CellTiter-Glo, primary screen (AID 1508586;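 active = mean z-score across replicates of 1.96 or higher in either the MELAS or the Rieske mutant cell line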;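 note: z relative to plate mean and SD of compound and empty wells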); details: low glucose
[4] = target: NAD(+) hydrolase SARM1 (Homo sapiens) (UniProt Q6SZW1); test: blocking NAD cleavage by SARM1 SAM-TIR – cell lysate, NAD-Glo luminescence (AID 1508614;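 active = compound whose remaining NAD level is above about 45 nM, limit read from the data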;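 note: higher remaining NAD means stronger inhibition of SARM1 NADase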); details: SAM-TIR HEK293T lysate NADase, at 1 µM, stronger effect = higher value
[5] = target: Mitogen-activated protein kinase 7 (Homo sapiens) (UniProt Q13164); test: Gal4-ERK5 driven luciferase induction – cell-based, HTS, primary screen (AID 1508626;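 active = luciferase signal above three times the same-plate solvent-only control wells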;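 note: luciferase driven by Gal4-ERK5 fusion binding five Gal4 sites before minimal TATA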); details: HeLa Gal4-ERK5 transactivation, 18 h, at 5 µM, stronger effect = higher value
[6] = blockers of cellular phospholipid synthesis – cell-based, LOPAC library, screen 4, primary screen (AID 1347384; call rule not given here); details: animal cells, phospholipid biosynthesis inhibition screen; at 10 µM
[7] = galactose survival enhancers in mitochondrial complex I cybrids – cell-based, galactose medium, ATP luminescence, primary screen (AID 1645843;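 active = z-score of at least 1.8 in each of two replicates, scored against plate mean and spread of sample wells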;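 note: positive z means more ATP and so rescue of galactose-driven cybrid death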); details: complex I mutant cybrid cells, 72 h, stronger effect = higher value
[8] = growth inhibition, single agent or in combination, cell-based, chromothripsis tumors, cisplatin or BGB combos (AID 1671449); details: LFS_MB_P medulloblastoma cells;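 note: cells exposed for 96 hours; 0% = vehicle DMSO and 100% = killing by high DMSO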
[9] = growth inhibition, single agent and combos, cell-based, chromothripsis tumors, cisplatin or BGB combos (AID 1671450); details: HDN33 neuroblastoma cells, stronger effect = higher value;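 note: cells exposed to compound for four days; 0% = vehicle DMSO and 100% = cell killing by high DMSO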
[10] = growth inhibition, single agents and combos, ICB984, cell-based, cisplatin or BGB combos, synergistic combos for chromothripsis tumors (AID 1671451; call rule not given here;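 note: cells exposed for 96 hours before readout; 0% = vehicle DMSO and 100% = killing by high DMSO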); details: ICB984 medulloblastoma cells, drug combinations, stronger effect = higher value
[11] = growth inhibition, single agents and combos, LFS_MB_1R, cell-based, cisplatin or BGB combos, synergistic combos for chromothripsis tumors (AID 1671452); details: LFS_MB_1R medulloblastoma cells, stronger effect = higher value;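 note: cells exposed for 96 hours before readout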
[12] = growth inhibition, single agents and combos, HTB85, cell-based, BGB or cisplatin IC20 combos, synergistic combos for chromothripsis tumors (AID 1671453); details: HTB85 osteosarcoma cells, drug combinations, stronger effect = higher value;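 note: cells exposed for 96 hours before readout; 0% = vehicle DMSO and 100% = high DMSO killing control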
[13] = growth inhibition, single agents and combos, CRL2098, cell-based, BGB or cisplatin IC20 combos, synergistic combos for chromothripsis tumors (AID 1671454); details: CRL2098 osteosarcoma cells, drug combinations, stronger effect = higher value;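 note: cells exposed for 96 h before readout; 0% = vehicle DMSO and 100% = killing by high DMSO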
[14] = growth inhibition, single agents and combos, HD-MB03, cell-based, BGB or cisplatin IC20 combos, synergistic combos for chromothripsis tumors (AID 1671455; in the data active = inhibition above about 83%;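 note: 0% = vehicle DMSO and 100% = high DMSO as cytotoxic control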); details: HD-MB03 medulloblastoma cells, stronger effect = higher value
[15] = growth inhibition, single agents and combos, UWB1.289, cell-based, BGB or cisplatin combos, synergistic combos for chromothripsis tumors (AID 1671456); details: UWB1.289 ovarian carcinoma cells, stronger effect = higher value;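 note: cells exposed to compound for four days; 0% = vehicle DMSO and 100% = killing by high DMSO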
[16] = growth inhibition, single agents and combos, LFS_MB_2R, cell-based, cisplatin combos, synergistic combos for chromothripsis tumors (AID 1671457); details: LFS_MB_2R medulloblastoma cells, stronger effect = higher value;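 note: cells exposed to compound for four days before readout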
[17] = growth inhibition, MDA-MB-436, cell-based, BGB or cisplatin combos, synergistic combos for chromothripsis tumors (AID 1671458; call rule not given here;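 note: cells exposed for 96 hours; 0% = vehicle DMSO and 100% = killing by high DMSO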); details: MDA-MB-436 breast carcinoma growth inhibition, drug combinations, stronger effect = higher value
[18] = UWB1.289_BRCA1 ovarian cancer growth, cell-based, BGB or cisplatin combinations (AID 1671459); details: UWB1.289 BRCA1 ovarian carcinoma, drug combinations, stronger effect = higher value
[19] = drug combination toxicity in non-malignant astrocytes – cell-based, BGB or cisplatin IC20 combos, cytotoxicity control for chromothriptic childhood tumor combination screen (AID 1671460); details: Human astrocytes, viability inhibition, drug combinations, at 0.5 µM, stronger effect = higher value;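 note: cells exposed to compounds for 96 hours before viability readout; 0% = vehicle and 100% = killing control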
[20] = BT084 cell growth, single and combined drugs, ICGC_MB145, cisplatin and BGB IC40 combos (AID 1671461); details: BT084 medulloblastoma cells, drug combinations, stronger effect = higher value;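 note: cells exposed to drugs for 96 hours; 0% = vehicle DMSO and 100% = high DMSO full killing control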
[21] = RCMB18 cell growth, single agent and combined, cisplatin and BGB IC40 combos (AID 1671462); details: RCMB18 medulloblastoma cells, stronger effect = higher value;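 note: cells exposed to compound for four days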
[22] = CRL1545 cell growth, single agent and combined, cisplatin and BGB IC20 combos (AID 1671464); details: CRL1545 osteosarcoma cells, stronger effect = higher value;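 note: cells exposed to compound for 96 hours before readout; 0% = vehicle DMSO and 100% = high DMSO killing control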
[23] = stronger effect = lower value, cell number ratio, induced over uninduced
[24] = measured here: relative caspase fold change +Dox/-Dox
[25] = measured here: total cells with miR-34 induction, stronger effect = lower value
[26] = measured here: total cells without miR-34 induction
[27] = MELAS cybrid survival, CellTiter-Glo 48 h, stronger effect = higher value
[28] = Rieske KO mouse fibroblast survival, CellTiter-Glo 72 h
[29] = measured here: combination with BGB IC40, at 0.05 µM
[30] = measured here: with BGB IC20 combination, at 0.5 µM
[31] = measured here: with cisplatin IC20 combination, at 0.5 µM
[32] = measured here: combination with cisplatin, at 0.5 µM
[33] = measured here: combination with cisplatin, at 5 µM

6-phosphogluconate dehydrogenase, decarboxylating (Homo sapiens), sequence (P52209 whole entry, looked up): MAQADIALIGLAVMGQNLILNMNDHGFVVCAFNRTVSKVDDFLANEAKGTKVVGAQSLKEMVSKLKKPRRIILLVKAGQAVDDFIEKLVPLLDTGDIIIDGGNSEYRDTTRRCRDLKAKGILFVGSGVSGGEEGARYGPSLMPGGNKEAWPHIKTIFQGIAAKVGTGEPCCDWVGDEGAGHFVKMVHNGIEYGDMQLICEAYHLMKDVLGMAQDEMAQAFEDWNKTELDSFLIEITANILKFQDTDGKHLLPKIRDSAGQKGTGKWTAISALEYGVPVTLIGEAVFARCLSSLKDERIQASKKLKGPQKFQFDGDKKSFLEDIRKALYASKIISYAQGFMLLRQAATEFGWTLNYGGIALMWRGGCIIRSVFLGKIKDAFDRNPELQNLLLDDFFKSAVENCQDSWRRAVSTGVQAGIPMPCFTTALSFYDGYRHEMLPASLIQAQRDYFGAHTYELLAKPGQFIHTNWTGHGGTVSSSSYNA
Mitogen-activated protein kinase 7 (Homo sapiens), sequence (Q13164 whole entry, looked up, the tested form may be a part): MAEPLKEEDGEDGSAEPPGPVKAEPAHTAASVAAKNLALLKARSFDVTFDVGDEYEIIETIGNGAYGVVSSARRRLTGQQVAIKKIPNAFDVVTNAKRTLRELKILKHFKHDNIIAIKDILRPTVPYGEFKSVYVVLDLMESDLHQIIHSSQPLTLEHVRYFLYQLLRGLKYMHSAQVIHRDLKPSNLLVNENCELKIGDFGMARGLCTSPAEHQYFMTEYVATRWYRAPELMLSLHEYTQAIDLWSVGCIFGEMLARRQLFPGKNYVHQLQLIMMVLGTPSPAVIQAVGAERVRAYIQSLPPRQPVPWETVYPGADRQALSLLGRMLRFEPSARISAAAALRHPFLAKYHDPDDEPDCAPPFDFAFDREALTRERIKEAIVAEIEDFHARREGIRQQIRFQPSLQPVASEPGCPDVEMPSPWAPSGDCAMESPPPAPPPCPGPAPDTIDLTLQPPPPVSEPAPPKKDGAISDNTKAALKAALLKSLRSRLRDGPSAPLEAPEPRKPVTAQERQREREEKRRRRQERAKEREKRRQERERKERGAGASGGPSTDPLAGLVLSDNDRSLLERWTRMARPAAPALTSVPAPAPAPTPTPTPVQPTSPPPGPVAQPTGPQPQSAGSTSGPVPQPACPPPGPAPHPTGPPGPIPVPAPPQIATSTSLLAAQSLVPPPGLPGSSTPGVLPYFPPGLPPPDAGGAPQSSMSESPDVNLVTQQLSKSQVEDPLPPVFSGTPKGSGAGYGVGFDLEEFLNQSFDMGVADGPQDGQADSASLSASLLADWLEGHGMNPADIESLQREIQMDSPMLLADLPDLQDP
NAD(+) hydrolase SARM1 (Homo sapiens), sequence (Q6SZW1 whole entry, looked up, the tested form may be a part): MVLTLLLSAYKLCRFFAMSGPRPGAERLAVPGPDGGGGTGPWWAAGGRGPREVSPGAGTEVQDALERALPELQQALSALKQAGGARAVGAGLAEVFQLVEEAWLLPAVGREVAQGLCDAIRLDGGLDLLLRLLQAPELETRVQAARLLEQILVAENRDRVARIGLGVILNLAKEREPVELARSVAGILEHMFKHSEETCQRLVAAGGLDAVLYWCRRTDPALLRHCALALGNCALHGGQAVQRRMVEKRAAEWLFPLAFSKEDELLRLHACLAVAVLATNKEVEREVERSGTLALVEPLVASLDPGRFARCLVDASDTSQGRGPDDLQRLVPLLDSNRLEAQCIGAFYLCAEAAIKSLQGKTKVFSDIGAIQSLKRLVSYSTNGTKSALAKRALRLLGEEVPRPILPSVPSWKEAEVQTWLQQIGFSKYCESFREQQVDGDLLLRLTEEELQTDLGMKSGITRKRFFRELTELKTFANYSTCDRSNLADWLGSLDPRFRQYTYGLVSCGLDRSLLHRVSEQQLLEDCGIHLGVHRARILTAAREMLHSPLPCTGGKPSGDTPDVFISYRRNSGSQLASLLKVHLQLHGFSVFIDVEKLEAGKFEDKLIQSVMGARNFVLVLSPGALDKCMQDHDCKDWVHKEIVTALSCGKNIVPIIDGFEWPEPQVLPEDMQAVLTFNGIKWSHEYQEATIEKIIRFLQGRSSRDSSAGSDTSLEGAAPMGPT

O[C@H]1[C@H]2c3cc4c(cc3CN3CCC(=C[C@@H]1O)[C@H]23)OCO4
inhibition [1]: 9.07% (inactive) | fold change [2, 23]: 1.05 (inactive) | fold change [2, 24]: 1.33 | cell count [2, 25]: 1670 | cell count [2, 26]: 1580

C[N+]1(C)[C@@H]2CC[C@H]1CC(OC(=O)C(O)c1ccccc1)C2 (some centres not stated)
inhibition [1]: -20.5% (inactive) | fold change [2, 23]: 0.938 (inactive) | fold change [2, 24]: 0.48 | cell count [2, 25]: 8390 | cell count [2, 26]: 8940 | z-score [3, 27]: -0.289 (inactive) | z-score [3, 28]: -0.189 | remaining NAD [4]: 10 nM (inactive) | luciferase signal [5]: 20 AU (inactive)

COc1ccc(-c2cc(=O)c3c(O)c(OC)c(OC)cc3o2)cc1O
inhibition [1]: 3.27% (inactive) | fold change [2, 23]: 1.03 (inactive) | fold change [2, 24]: 0.681 | cell count [2, 25]: 5880 | cell count [2, 26]: 5680 | outcome [6]: inactive | z-score [7]: 0.86 (inactive)

COC1C(OC(N)=O)C(O)C(Oc2ccc3c(O)c(NC(=O)c4ccc(O)c(CC=C(C)C)c4)c(=O)oc3c2C)OC1(C)C (configuration not stated)
inhibition [1]: -15.7% (inactive) | fold change [2, 23]: 0.913 (inactive) and 0.926 (inactive) | fold change [2, 24]: 2.12 and 1.18 | cell count [2, 25]: 9290 and 8980 | cell count [2, 26]: 10200 and 9700 | z-score [3, 27]: -0.751 (inactive) and -0.28 (inactive) | z-score [3, 28]: -1.31 and -0.896 | z-score [7]: 0.215 (inactive) | inhibition ([8]; at 0.5 µM, stronger effect = higher value): -3.51% (inactive) | inhibition ([8]; measured here: combination with BGB IC20, at 0.005 µM): -14% | inhibition ([8]; measured here: combination with BGB IC40, at 0.005 µM): -18.4% | inhibition [8, 29]: -8.09% | inhibition ([8]; measured here: combination with cisplatin, at 0.5 µM, stronger effect = higher value): -1.03% | inhibition ([8]; measured here: combination with cisplatin, at 5 µM, stronger effect = higher value): -41% | inhibition ([9]; BGB combo, at 5 µM): -12% | inhibition ([9]; at 0.5 µM): -8.11% (inactive) | inhibition ([9]; cisplatin combo, at 5 µM): 0.721% | inhibition [9, 30]: 3.35% | inhibition [9, 31]: 2.19% | inhibition ([9]; single agent, at 5 µM): -35.9% | inhibition ([10]; BGB IC20 combo, at 0.005 µM): -23.7% | inhibition ([10]; BGB IC40 combo, at 0.005 µM): -54.1% | inhibition ([10]; BGB IC40 combo, at 0.05 µM): -30.8% | inhibition ([10]; at 0.5 µM): -1.24% (inactive) | inhibition ([10]; cisplatin combo, at 0.05 µM): -30.8% | inhibition ([10]; cisplatin combo, at 0.5 µM): -1.05% | inhibition ([10]; cisplatin combo, at 5 µM): -22.8% | inhibition ([10]; measured here: 5 uM single agent, at 5 µM): -16.3% | inhibition ([11]; at 0.5 µM): -15% (inactive) | inhibition [11, 29]: -15.8% | inhibition [11, 32]: 17.7% | inhibition [11, 33]: -65.5% | inhibition ([12]; at 0.5 µM): -17.6% (inactive) | inhibition ([12]; measured here: with BGB IC20, at 0.5 µM): -24% | inhibition ([12]; measured here: with BGB IC20, at 5 µM): 20.3% | inhibition ([12]; measured here: with cisplatin IC20, at 0.5 µM): -30.3% | inhibition ([12]; measured here: with cisplatin IC20, at 5 µM): -20.2% | inhibition ([12]; single agent, at 5 µM): -19% | inhibition ([13]; at 0.5 µM): -21.7% (inactive) | inhibition ([13]; measured here: combination with BGB at IC20, at 0.5 µM): -45.3% | inhibition ([13]; measured here: combination with cisplatin at IC20, at 0.5 µM): -25.6% | inhibition ([14]; at 0.5 µM): -9.35% (inactive) | inhibition ([14]; measured here: combo with BGB at IC20, at 0.5 µM): -5.37% | inhibition ([14]; measured here: combo with cisplatin at IC20, at 0.5 µM): -13.3% | inhibition ([15]; at 0.5 µM): -6.21% (inactive) | inhibition ([15]; measured here: inhibition with BGB combination, at 0.05 µM): -33.1% | inhibition ([15]; measured here: inhibition with cisplatin combination, at 0.05 µM): -19.6% | inhibition ([16]; at 0.5 µM): -20.5% (inactive) | inhibition [16, 32]: -9.82% | inhibition [16, 33]: -11.7% | inhibition ([17]; at 0.5 µM): -31.4% (inactive) | inhibition ([17]; measured here: BGB combination, at 0.5 µM): -38.4% | inhibition ([17]; measured here: BGB combination, at 5 µM): -32.4% | inhibition ([17]; measured here: cisplatin combination, at 0.5 µM): -35.8% | inhibition ([17]; measured here: cisplatin combination, at 5 µM): -21% | inhibition ([18]; BGB combination, concentration series, at 5 µM): -28.9% | inhibition ([18]; at 0.5 µM): -15.6% (inactive) | inhibition ([18]; cisplatin combination, concentration series, at 5 µM): -9.79% | inhibition [19]: -3.92% (inactive) | inhibition ([19]; measured here: combo with BGB IC20): 3.16% | inhibition ([19]; measured here: combo with cisplatin IC20): -8.92% | inhibition ([20]; at 0.5 µM): -4.18% (inactive) | inhibition ([20]; cisplatin combination, at 0.5 µM): 1.57% | inhibition ([20]; cisplatin combination, at 5 µM): -32.1% | inhibition ([20]; measured here: BGB IC40 combination 0.05 uM, at 0.05 µM): 37.7% | inhibition ([20]; single agent, at 5 µM): -18.6% | inhibition ([21]; at 0.5 µM): -22.3% (inactive) | inhibition ([21]; cisplatin combo, at 5 µM): 18.1% | inhibition ([21]; measured here: BGB IC40 combination, at 0.05 µM): -10.1% | inhibition [21, 32]: -16.8% | inhibition ([21]; single agent, at 5 µM): -14.1% | inhibition ([22]; at 0.5 µM): -43.4% (inactive) | inhibition [22, 30]: -36.9% | inhibition [22, 31]: -46.6% | inhibition ([22]; single agent, at 0.05 µM): -14.9% | inhibition ([22]; single agent, at 5 µM): 4.54%
